Source: PubChem BioAssay (Tox21)
Several values for one entry are separate records, joined by “and”; a condition that tells them apart may be missing. Equal entries are not always repeated. Inconclusive results are not listed. Activity calls are given as the source filed them. The call rests on the fitted dose curve; in most records, active means well fitted curve in the direction sought with a large enough effect in the repeat runs; inconclusive means weak or mixed curves; inactive means no such curve, though single readings can be large; an effect the other way counts as inactive or inconclusive.

Assays:
[1] = A CellTox Green Cytotoxicity Assay to monitor cytotoxicity in HEK293 cells - 8 hour (AID 1224884); further: nearly all actives have a fitted effect of over 35% in size; further: potency means the concentration at half of the fitted maximal effect
Outline: (§1)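 Cells (HEK293, 600/well) and dye reagent are dispensed together. After 5 h at 37 C, 23 nL compound is pinned in. Plates stay at 37 C for 40 h with fluorescence read at 0h, 8h, 16h, 24h, 32h and 40h.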

[2] = qHTS RealTime-Glo MT Cell Viability Assay in HepG2 cells - 16 hour (AID 1224885); further: nearly all actives have a fitted effect of over 50% in size; further: potency means the concentration at half of the fitted maximal effect
Outline: (§2)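 HepG2 cells were seeded at 600 cells/well together with NanoLuc luciferase and a cell-permeant prosubstrate, preincubated 5 h at 37 C/5% CO2, then pin-dosed with compounds in DMSO. Nonlytic luminescence from viable cells was read at each time point.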

[3] = qHTS RealTime-Glo MT Cell Viability Assay in HEK293 cells - 24 hour (AID 1224886); further: nearly all actives have a fitted effect of over 50% in size; further: potency means the concentration at half of the fitted maximal effect; on activity change, negative = cytotoxicity: top concentration of the series differs between compounds
Outline: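 HEK293 cells were seeded at 600 cells/well together with NanoLuc luciferase and cell-permeant prosubstrate, preincubated 5 h at 37 C/5% CO2, then given compound in DMSO by pintool. Luminescence from viable-cell prosubstrate reduction was read repeatedly over 40 h.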

[4] = qHTS RealTime-Glo MT Cell Viability Assay in HEK293 cells - 8 hour (AID 1224887); further: nearly all actives have a fitted effect of over 50% in size; further: potency means the concentration at half of the fitted maximal effect; on activity change, negative = cytotoxicity: top concentration of the series differs between compounds
Outline: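 Real-time viability in HEK293: signal arises when living cells convert a prosubstrate for NanoLuc in the medium, so luminescence tracks viable cell number. Compound (23 nL, DMSO) added 5 h post-seeding; kinetic reads at 0–40 h, 37 C.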

[5] = A CellTox Green Cytotoxicity Assay to monitor cytotoxicity in HEK293 cells - 16 hour (AID 1224888); further: nearly all actives have a fitted effect of over 35% in size; further: potency means the concentration at half of the fitted maximal effect
Outline: as §1

[6] = qHTS RealTime-Glo MT Cell Viability Assay in HepG2 cells - 0 hour (AID 1224889); further: nearly all actives have a fitted effect of over 50% in size
Outline: as §2

[7] = A CellTox Green Cytotoxicity Assay to monitor cytotoxicity in HepG2 cells - 8 hour (AID 1224890); further: nearly all actives have a fitted effect of over 45% in size; further: potency means the concentration at half of the fitted maximal effect
Outline: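 Cells and non-lytic dye reagent are dispensed together (600 HepG2 cells/well) and incubated 5 h before DMSO compound transfer. Kinetic fluorescence is then recorded in the same wells during 40 h at 37 C.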

[8] = qHTS assay to identify small molecule antagonists of the estrogen receptor alpha (ER-alpha) signaling pathway using the BG1 cell line in the presence of 0.1 nM 17-beta-estradiol - cell viability counter screen (AID 1259241); further: nearly all actives have a fitted effect of over 40% in size
Outline: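 Measures cytotoxicity alongside the ER-alpha antagonist readout: VM7Luc4E2 cells, charcoal-stripped serum, 0.1 nM 17beta-estradiol final, 22 hr compound incubation at 37C, CellTiter-Fluor fluorescence.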

[9] = qHTS assay to identify small molecule antagonists of the androgen receptor (AR) signaling pathway using the MDA cell line in the presence of 0.5 nM R1881 - cell viability counter screen (AID 1259242); further: nearly all actives have a fitted effect of over 45% in size; further: potency means the concentration at half of the fitted maximal effect
Outline: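 Steps: plate MDA-kb2 cells, rest 5 hr at 37C without CO2; pin in compounds in DMSO; add R1881 to 0.5 nM final; incubate 16 hr; add CellTiter-Fluor, 30 min; read fluorescence.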

[10] = target: Androgen receptor (Homo sapiens) (UniProt P10275); test: qHTS assay to identify small molecule antagonists of the androgen receptor (AR) signaling pathway using the MDA cell line in the presence of 0.5 nM R1881 (AID 1259243); further: nearly all actives have a fitted effect of over 50% in size; further: potency means the concentration at half of the fitted maximal effect
Androgen receptor (Homo sapiens), sequence (P10275 whole entry, looked up): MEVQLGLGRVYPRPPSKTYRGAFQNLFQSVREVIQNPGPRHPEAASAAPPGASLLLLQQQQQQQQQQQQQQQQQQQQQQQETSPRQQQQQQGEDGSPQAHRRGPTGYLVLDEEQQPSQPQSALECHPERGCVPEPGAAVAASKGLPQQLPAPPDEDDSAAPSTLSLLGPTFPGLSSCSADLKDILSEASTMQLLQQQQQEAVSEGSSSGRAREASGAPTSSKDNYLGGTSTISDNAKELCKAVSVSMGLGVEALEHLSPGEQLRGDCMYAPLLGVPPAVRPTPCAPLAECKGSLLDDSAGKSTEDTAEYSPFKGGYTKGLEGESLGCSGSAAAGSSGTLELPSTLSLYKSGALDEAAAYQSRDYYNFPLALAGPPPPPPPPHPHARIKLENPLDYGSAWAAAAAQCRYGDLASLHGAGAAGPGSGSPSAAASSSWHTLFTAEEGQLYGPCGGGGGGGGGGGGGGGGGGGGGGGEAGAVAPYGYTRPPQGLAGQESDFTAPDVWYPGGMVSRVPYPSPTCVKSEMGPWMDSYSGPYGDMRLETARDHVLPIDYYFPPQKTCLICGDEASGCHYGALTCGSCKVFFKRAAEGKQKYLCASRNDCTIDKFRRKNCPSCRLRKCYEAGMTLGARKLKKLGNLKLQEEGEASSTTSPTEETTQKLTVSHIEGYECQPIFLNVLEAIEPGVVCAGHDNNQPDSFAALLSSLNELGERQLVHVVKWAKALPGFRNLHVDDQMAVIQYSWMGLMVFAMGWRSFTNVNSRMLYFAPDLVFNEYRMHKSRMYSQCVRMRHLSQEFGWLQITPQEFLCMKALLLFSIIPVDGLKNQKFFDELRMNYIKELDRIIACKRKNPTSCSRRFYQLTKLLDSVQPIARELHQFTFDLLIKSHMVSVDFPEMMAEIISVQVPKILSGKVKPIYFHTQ
Outline: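 Stably transfected MDA-kb2 cells express luciferase from an MMTV promoter bearing both AR and GR response elements. Compounds plus 0.5 nM R1881 (final) were incubated 16 hr at 37C without CO2, then luminescence measured.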
On the % scale 0 is the no-effect control and ±100 the full control effect.

CC(C)(C)c1n[nH]c(=O)n(N)c1=O
inactive: Potency [1] | Potency [2] | Potency [3] | Potency [4] | Potency [5] | Potency [6] | Potency [7] | Potency [8] | Potency [9] | Potency [10]

CCCCCCCCCCCCOC(=O)c1cc(O)c(O)c(O)c1
inactive: Potency [6]
active: Potency [1] 54.7 µM | Potency [2] 48.8 µM and 49 µM | Potency [3] 4.35 µM and 3.89 µM | Potency [4] 7.73 µM and 6.17 µM | Potency [5] 54.7 µM and 43.6 µM | Potency [7] 48.8 µM and 21.9 µM | Potency [9] 60.9 µM

CCc1ccc(C)nc1
inactive: Potency [1] | Potency [2] | Potency [3] | Potency [4] | Potency [5] | Potency [6] | Potency [7] | Potency [8] | Potency [9] | Potency [10]

COc1ccccc1C=O
inactive: Potency [1] | Potency [2] | Potency [3] | Potency [4] | Potency [5] | Potency [6] | Potency [7] | Potency [8] | Potency [9] | Potency [10]

C[C@H]1O[C@@H](O[C@H]2[C@@H](O)C[C@H](O[C@H]3[C@@H](O)C[C@H](O[C@H]4CC[C@@]5(C)[C@H](CC[C@@H]6[C@@H]5C[C@@H](O)[C@]5(C)[C@@H](C7=CC(=O)OC7)CC[C@]65O)C4)O[C@@H]3C)O[C@@H]2C)C[C@H](O)[C@@H]1O
inactive: Potency [1] | Potency [2] | Potency [4] | Potency [5] | Potency [6] | Potency [7] | Potency [8] | Potency [9] | Potency [10]
active: Potency [3] 69.2 nM and 61 nM

CC(=O)OC1CCCCC1
inactive: Potency [1] | Potency [2] | Potency [3] | Potency [4] | Potency [5] | Potency [6] | Potency [7] | Potency [8] | Potency [9] | Potency [10]

OCCCCl
inactive: Potency [1] | Potency [2] | Potency [3] | Potency [4] | Potency [5] | Potency [6] | Potency [7] | Potency [8] | Potency [9] | Potency [10]

Cc1cnccn1
inactive: Potency [1] | Potency [2] | Potency [3] | Potency [4] | Potency [5] | Potency [6] | Potency [7] | Potency [8] | Potency [9] | Potency [10]

O=Cc1ccc(F)cc1
inactive: Potency [1] | Potency [2] | Potency [3] | Potency [4] | Potency [5] | Potency [6] | Potency [7] | Potency [8] | Potency [9] | Potency [10]

CCCCCCS
inactive: Potency [1] | Potency [2] | Potency [3] | Potency [4] | Potency [5] | Potency [6] | Potency [7] | Potency [8] | Potency [9] | Potency [10]

CC(=O)C=O
inactive: Potency [1] | Potency [2] | Potency [3] | Potency [4] | Potency [5] | Potency [6] | Potency [7] | Potency [9] | Potency [10]

COC(=O)CC#N
inactive: Potency [1] | Potency [2] | Potency [3] | Potency [4] | Potency [5] | Potency [6] | Potency [7] | Potency [9]

COCC(=O)O[C@]1(CCN(C)CCCc2nc3ccccc3[nH]2)CCc2cc(F)ccc2[C@@H]1C(C)C
active: Potency [2] 19 µM | Potency [3] 6.01 µM | Potency [4] 6.74 µM | Potency [5] 23.9 µM | Potency [7] 23.9 µM | Potency [9] 21.1 µM | Potency [10] 16.8 µM
inactive: Potency [1] | Potency [6] | Potency [8]

Cc1c(C(=O)O)cccc1[N+](=O)[O-]
inactive: Potency [1] | Potency [2] | Potency [3] | Potency [4] | Potency [5] | Potency [6] | Potency [7] | Potency [8] | Potency [9] | Potency [10]

CCC(C)c1ccccc1 (stereo not drawn)
inactive: Potency [1] | Potency [2] | Potency [3] | Potency [4] | Potency [5] | Potency [6] | Potency [7] | Potency [8] | Potency [9] | Potency [10]

CC1=CP(=O)(c2ccccc2)CC1 (stereo not drawn)
inactive: Potency [1] | Potency [2] | Potency [3] | Potency [4] | Potency [5] | Potency [6] | Potency [7] | Potency [8] | Potency [9] | Potency [10]

CCCCCCCCCCCCCCCCCO
inactive: cytotoxicity increase [1] -22.7% [at 15.8 µM] | activity change, negative = cytotoxic [2] 1.76% [at 15.8 µM] | activity change, negative = cytotoxicity [3] 0.271% [at 15.8 µM] | activity change, negative = cytotoxicity [4] 2.17% [at 15.8 µM] | activity change [5] -22.1% [at 15.8 µM, stronger effect = higher value] | activity change, negative = cytotoxicity [6] -0.0873% [at 15.8 µM] | cytotoxicity increase [7] 1.25% [at 15.8 µM] | activity change, negative = cytotoxicity [8] -2.67% [at 19 µM] | viability change, negative = cytotoxic [9] -1.99% [at 19 µM] | activity, negative = inhibition [10] -1.74% [at 19 µM]

Clc1cccnc1
inactive: Potency [1] | Potency [2] | Potency [3] | Potency [4] | Potency [5] | Potency [6] | Potency [7] | Potency [8] | Potency [9] | Potency [10]

CC1(C)C(=O)N(Br)C(=O)N1Br
inactive: Potency [1] | Potency [2] | Potency [3] | Potency [4] | Potency [5] | Potency [6] | Potency [7] | Potency [8] | Potency [9] | Potency [10]

Cn1cccc1
inactive: Potency [1] | Potency [2] | Potency [3] | Potency [4] | Potency [5] | Potency [6] | Potency [7] | Potency [8] | Potency [9] | Potency [10]

Cc1ccc(O)cn1
inactive: Potency [1] | Potency [2] | Potency [3] | Potency [4] | Potency [5] | Potency [6] | Potency [7] | Potency [8] | Potency [9] | Potency [10]

CN(C)CCOC(c1ccccc1)c1ccccc1 (tested in a mixture with another compound)
inactive: Potency [1] | Potency [2] | Potency [3] | Potency [4] | Potency [5] | Potency [6] | Potency [7] | Potency [9] | Potency [10]

NCCCCCCNCCCCCCN
inactive: Potency [1] | Potency [2] | Potency [3] | Potency [4] | Potency [5] | Potency [6] | Potency [7] | Potency [9]

CCCCN(C)C
inactive: Potency [1] | Potency [2] | Potency [3] | Potency [4] | Potency [5] | Potency [6] | Potency [7] | Potency [9] | Potency [10]

CCCCCCCCCCCCCOP(=O)(O)O
inactive: Potency [1] | Potency [2] | Potency [3] | Potency [4] | Potency [6] | Potency [7] | Potency [8] | Potency [9]

CCN(CC)CCSC(=O)C(c1ccccc1)c1ccccc1
inactive: Potency [1] | Potency [2] | Potency [3] | Potency [4] | Potency [6] | Potency [7] | Potency [8] | Potency [9]

CCCCCCCCCCCCCCCC
inactive: Potency [1] | Potency [2] | Potency [3] | Potency [4] | Potency [6] | Potency [7] | Potency [8] | Potency [9]

Cc1cccc(C)c1NC(=O)CN1CCN(CCCC(c2ccc(F)cc2)c2ccc(F)cc2)CC1
active: Potency [2] 21.3 µM | Potency [3] 10.7 µM | Potency [4] 10.7 µM | Potency [7] 16.9 µM
inactive: Potency [1] | Potency [6] | Potency [8]

CSc1ccc2c(c1)N(CCC1CCCCN1C)c1ccccc1S2 (stereo not drawn)
active: Potency [1] 34.5 µM | Potency [2] 54.7 µM and 23.9 µM | Potency [3] 15.4 µM | Potency [4] 19.4 µM | Potency [5] 30.8 µM | Potency [9] 54.3 µM

Cc1cc(=O)[nH]c(=O)[nH]1
inactive: Potency [1] | Potency [2] | Potency [3] | Potency [4] | Potency [6] | Potency [7] | Potency [8] | Potency [9]

CCCCCCCC(C)=O
inactive: Potency [1] | Potency [2] | Potency [3] | Potency [4] | Potency [6] | Potency [7] | Potency [8] | Potency [9]

CC(=O)Oc1ccc(C2(c3ccc(OC(C)=O)cc3)Oc3ccccc3NC2=O)cc1
inactive: Potency [1] | Potency [2] | Potency [3] | Potency [4] | Potency [6] | Potency [7] | Potency [8] | Potency [9]

CN(C)CCCN1c2ccccc2CCc2ccccc21
inactive: Potency [1] | Potency [2] | Potency [3] | Potency [4] | Potency [5] | Potency [7] | Potency [8] | Potency [9]

NCCCC(O)(P(=O)(O)O)P(=O)(O)O
inactive: Potency [1] | Potency [2] | Potency [3] | Potency [4] | Potency [5] | Potency [6] | Potency [8] | Potency [9]
